Assay outcomes as filed in PubChem BioAssay.
PP1 counter = PP1-alpha phosphatase inhibitors, primary screen, counter-screen for PP5 inhibitor project, biochemical, fluorescence, OMFP substrate, single point. Serine/threonine-protein phosphatase PP1-alpha catalytic subunit (Homo sapiens), P62136. purified PP1alpha. inhibition, % at 6.7 µM. 320,000 tested, 0.9% active. AID 2235, 2010;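 active means inhibition above the mean inhibition of all tested compounds plus 3 SD, computed separately for each screening campaign, cut at about 15% in these data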
PAFAH1B3 inh = PAFAH1B3 enzyme inhibitors, primary screen, biochemical, fluorescence polarization, human; Platelet-activating factor acetylhydrolase IB subunit alpha1 (Homo sapiens), Q15102; recombinant PAFAH1B3, FP-rhodamine probe; inhibition, % at 3.39 µM; 340,000 tested, 0.28% active;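 active means inhibition above the screen-wide average of all tested compounds plus 3 SD, cut at about 25% in these data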;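 further: 0% = enzyme with DMSO only and 100% = wells lacking PAFAH1B3 protein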
Target sequence (Q15102 whole entry, looked up): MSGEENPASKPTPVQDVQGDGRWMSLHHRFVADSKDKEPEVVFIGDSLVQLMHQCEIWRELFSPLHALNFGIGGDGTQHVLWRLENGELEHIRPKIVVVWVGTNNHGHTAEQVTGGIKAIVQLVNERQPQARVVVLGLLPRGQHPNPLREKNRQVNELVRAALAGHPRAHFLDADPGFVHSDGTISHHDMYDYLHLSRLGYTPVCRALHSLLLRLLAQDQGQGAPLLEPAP
PP5 inh = PP5 phosphatase inhibitors, primary screen, biochemical, fluorescence | purified PP5c, OMFP substrate fluorescence | Serine/threonine-protein phosphatase 5 (Homo sapiens), P53041 | inhibition, % at 6.7 µM | 320,000 tested, 0.18% active | AID 1987, 2009;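 active means inhibition above the campaign's mean inhibition across all tested compounds plus 3 SD, cut at about 9.5% in these data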;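 further: 0% = DMSO only and 100% = 100 µM cantharidin control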
PAFAH1B2 inh = PAFAH1B2 enzyme inhibitors, primary screen, biochemical, fluorescence polarization, human | 340,000 tested, 1.2% active | Platelet-activating factor acetylhydrolase IB subunit alpha2 (Homo sapiens), P68402 | inhibition, % at 3.39 µM | AID 492953, 2010 | recombinant PAFAH1B2, FP-rhodamine activity probe;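 active means inhibition above the mean of all tested compounds plus 3 SD, cut at about 24% in these data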;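 further: 0% = enzyme with DMSO and 100% = wells lacking PAFAH1B2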
Target sequence (P68402 whole entry, looked up): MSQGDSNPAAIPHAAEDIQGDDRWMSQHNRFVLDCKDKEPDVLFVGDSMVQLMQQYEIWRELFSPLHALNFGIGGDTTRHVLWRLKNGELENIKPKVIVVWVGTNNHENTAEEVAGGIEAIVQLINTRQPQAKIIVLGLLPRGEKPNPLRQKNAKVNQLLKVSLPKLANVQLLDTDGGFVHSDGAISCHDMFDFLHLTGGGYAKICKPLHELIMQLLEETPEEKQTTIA
pPAFAH FP inh = pPAFAH enzyme inhibitors, primary screen, biochemical, fluorescence polarization, human. Platelet-activating factor acetylhydrolase (Homo sapiens), Q13093. recombinant pPAFAH, FP-rhodamine probe fluorescence polarization. inhibition, % at 3.39 µM. 330,000 tested, 1.5% active. AID 463082, 2010;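 active means inhibition above the mean inhibition across the screen plus 3 SD, cut at about 25% in these data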;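 further: inhibitors block binding of the rhodamine activity-based probe so polarization drops; 0% = enzyme with DMSO and 100% = wells lacking pPAFAH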
PAFAH2 inh = PAFAH2 enzyme inhibitors, primary screen, biochemical, fluorescence polarization, human | Platelet-activating factor acetylhydrolase 2, cytoplasmic (Homo sapiens), Q99487 | recombinant PAFAH2, FP-rhodamine activity probe | inhibition, % at 3.39 µM | 340,000 tested, 0.99% active;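 active means inhibition above the mean over all tested compounds plus 3 SD, cut at about 30% in these data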;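 further: inhibitors block probe labeling of enzyme so polarization drops; 0% = enzyme with DMSO and 100% = wells lacking PAFAH2 protein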
PP1 confirm = PP1 phosphatase inhibitors, confirmation, biochemical, fluorescence, OMFP substrate, triplicate; shares compounds with PP1 counter; purified PP1alpha; inhibition, % at 6.7 µM; 1,900 tested, 52% active;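 active means mean PP1 inhibition above a set limit taken from the earlier primary screen, cut at about 15% in these data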
PP5 counter = PP5 phosphatase inhibition by PP1 hits, confirmation, counter-screen for PP1 inhibitor project, biochemical, fluorescence, triplicate; 1,900 tested, 4% active; shares compounds with PP1 counter; inhibition, % at 6.7 µM; purified PP5c, OMFP fluorescence;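 active means mean PP5 inhibition over triplicate wells above about 9.5% taken from the earlier PP1 screen, limit read from the data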
The depositor's hits bear a star. Most compounds without a hit are left out; they make up all but 3.4% or so of the library.

What do the screens show for `O=C(Nc1ccc2oc(-c3cccnc3)nc2c1)c1ccc2c(c1)OCCO2`?
PP1 counter: 30*; PAFAH1B3 inh: -4; PP5 inh: 4; PAFAH1B2 inh: 0; pPAFAH FP inh: 15; PAFAH2 inh: 5; PP1 confirm: 14; PP5 counter: -5

Results for O=C(Nc1ccccc1NC(=O)c1ccccc1F)c1ccccc1F ?
PAFAH1B3 inh: 2; PAFAH1B2 inh: -1; PAFAH2 inh: -1

What do the screens show for `COc1ccccc1C(=O)NC(=O)COC(=O)CNC(=O)c1ccc(Cl)c([N+](=O)[O-])c1`?
PP1 counter: 27*; PAFAH1B3 inh: 6; PP5 inh: 0; PAFAH1B2 inh: 0; pPAFAH FP inh: -6; PAFAH2 inh: 10; PP1 confirm: -3; PP5 counter: -3

How did Cc1nn(CCc2nn[nH]n2)c2nc(-c3ccc(C4CCCCC4)cc3)cc(C(F)(F)F)c12 do in these assays?
PP1 counter: 18*; PAFAH1B3 inh: -7; PP5 inh: 5; PAFAH1B2 inh: 0; pPAFAH FP inh: 27*; PAFAH2 inh: 17; PP1 confirm: 26*; PP5 counter: 3

How did O=C(NNC(=O)c1ccccc1F)c1ccc(-c2ccc(Cl)cc2)o1 do in these assays?
PP1 counter: -5; PAFAH1B3 inh: 2; PP5 inh: 0; PAFAH1B2 inh: 0; pPAFAH FP inh: 8; PAFAH2 inh: -3

What do the screens show for `CCCn1cc2c(c1-c1ccc(C)cc1)c(=O)n(C)c(=O)n2C`?
PP1 counter: -4; PAFAH1B3 inh: 9; PP5 inh: 2; PAFAH1B2 inh: -1; pPAFAH FP inh: -2; PAFAH2 inh: 3

Results for COc1ccc(-n2c(COc3ccc(Cl)cc3)nnc2SCc2ccc(C#N)cc2)cc1 ?
PP1 counter: 20*; PAFAH1B3 inh: -1; PP5 inh: 5; PAFAH1B2 inh: 4; pPAFAH FP inh: 3; PAFAH2 inh: -2; PP1 confirm: 5; PP5 counter: 6

Results for COc1cccc(NC(=O)c2ccc3c(c2)OCO3)c1 ?
PP1 counter: -3; PAFAH1B3 inh: 8; PP5 inh: 0; PAFAH1B2 inh: -2; pPAFAH FP inh: 10; PAFAH2 inh: -2

Results for C#CCOCCOCCOCCNc1nc(N2CCN(C(=O)CCCCCCCCCCNC(=O)[C@H](CCCCN)n3cc(CCO)nn3)CC2)nc(N2CCN(C(=O)CCCCCCCCCCNC(=O)[C@H](CCCCN)n3cc(CCO)nn3)CC2)n1 ?
PP1 counter: 18*; PAFAH1B3 inh: -1; PP5 inh: 1; PAFAH1B2 inh: -8; pPAFAH FP inh: 1; PAFAH2 inh: -9; PP1 confirm: -15; PP5 counter: -4

How did COc1ccccc1N=c1oc2c(OC)cccc2cc1C(=O)NCc1ccco1 do in these assays?
PP1 counter: 2; PAFAH1B3 inh: 1; PP5 inh: -2; PAFAH1B2 inh: 4; pPAFAH FP inh: 8; PAFAH2 inh: 7
